Drawing on ChEMBL document CHEMBL1961873, “Compounds: GSK PKIS; Assays: Nanosyn kinase panel” (2012), this text covers inhibition for three compounds.

Test [1] addresses High affinity nerve growth factor receptor (Homo sapiens) (UniProt P04629). The settings on record: at 1 µM.
In test [2] the target is BDNF/NT-3 growth factors receptor (Homo sapiens) (UniProt Q16620). The settings on record: at 0.1 µM.
Test [3] has the same target. The settings on record: at 1 µM.
The target of test [4] is NT-3 growth factor receptor (Homo sapiens) (UniProt Q16288). The settings on record: at 0.1 µM.
The target is the same in test [5]. The settings on record: at 1 µM.
The target in test [6] is T1, Tyrosine-protein kinase TXK (Homo sapiens) (UniProt P42681).
T1 sequence (whole entry): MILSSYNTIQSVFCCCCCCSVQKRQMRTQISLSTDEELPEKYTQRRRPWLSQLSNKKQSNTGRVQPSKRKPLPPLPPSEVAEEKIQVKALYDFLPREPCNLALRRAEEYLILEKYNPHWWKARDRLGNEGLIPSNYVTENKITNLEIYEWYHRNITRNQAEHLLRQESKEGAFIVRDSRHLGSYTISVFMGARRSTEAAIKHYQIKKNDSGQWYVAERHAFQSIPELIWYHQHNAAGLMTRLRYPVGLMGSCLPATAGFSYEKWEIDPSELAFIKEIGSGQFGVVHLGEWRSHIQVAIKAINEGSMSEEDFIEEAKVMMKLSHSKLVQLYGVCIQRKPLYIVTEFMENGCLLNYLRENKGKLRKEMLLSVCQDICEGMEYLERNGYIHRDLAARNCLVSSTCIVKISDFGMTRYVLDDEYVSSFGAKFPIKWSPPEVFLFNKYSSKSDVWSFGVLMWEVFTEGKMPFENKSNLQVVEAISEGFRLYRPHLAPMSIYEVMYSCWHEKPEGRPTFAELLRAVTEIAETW
The settings on record: at 0.1 µM.

Test [7] addresses T1, Tyrosine-protein kinase TXK (Homo sapiens). The settings on record: at 1 µM.
Test [8] addresses Non-receptor tyrosine-protein kinase TYK2 (Homo sapiens) (UniProt P29597). The settings on record: at 0.1 µM.
In test [9] the target is T2, Dual specificity protein kinase TTK (Homo sapiens) (UniProt P33981).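 Note: reported figures are mean TTK inhibition at 1 µM.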
T2 sequence (whole entry): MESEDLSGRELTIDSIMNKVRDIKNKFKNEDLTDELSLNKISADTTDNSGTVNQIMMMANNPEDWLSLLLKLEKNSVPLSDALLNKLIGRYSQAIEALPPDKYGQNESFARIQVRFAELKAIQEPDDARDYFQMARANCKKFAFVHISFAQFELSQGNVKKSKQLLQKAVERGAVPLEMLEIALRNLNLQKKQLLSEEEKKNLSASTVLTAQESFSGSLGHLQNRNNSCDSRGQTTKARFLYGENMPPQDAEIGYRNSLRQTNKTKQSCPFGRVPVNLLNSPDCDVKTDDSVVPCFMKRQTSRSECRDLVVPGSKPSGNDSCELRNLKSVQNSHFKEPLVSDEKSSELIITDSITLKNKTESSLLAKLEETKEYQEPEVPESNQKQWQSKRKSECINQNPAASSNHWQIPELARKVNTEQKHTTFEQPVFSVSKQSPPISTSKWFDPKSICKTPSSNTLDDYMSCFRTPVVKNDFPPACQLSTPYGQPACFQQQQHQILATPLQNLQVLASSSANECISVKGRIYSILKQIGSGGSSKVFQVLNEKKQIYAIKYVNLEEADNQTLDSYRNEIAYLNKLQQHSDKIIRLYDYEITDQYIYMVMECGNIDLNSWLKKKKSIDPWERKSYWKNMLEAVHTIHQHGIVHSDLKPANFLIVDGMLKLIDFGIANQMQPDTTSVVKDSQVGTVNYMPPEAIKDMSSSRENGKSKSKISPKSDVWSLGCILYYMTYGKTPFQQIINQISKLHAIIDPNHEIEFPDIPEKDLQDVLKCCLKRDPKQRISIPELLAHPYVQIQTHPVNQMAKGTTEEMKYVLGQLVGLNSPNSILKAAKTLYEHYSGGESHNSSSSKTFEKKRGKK
The settings on record: at 1 µM.

Test [10] deals with T3, Aurora kinase A (Homo sapiens) (UniProt O14965).
T3 sequence (whole entry): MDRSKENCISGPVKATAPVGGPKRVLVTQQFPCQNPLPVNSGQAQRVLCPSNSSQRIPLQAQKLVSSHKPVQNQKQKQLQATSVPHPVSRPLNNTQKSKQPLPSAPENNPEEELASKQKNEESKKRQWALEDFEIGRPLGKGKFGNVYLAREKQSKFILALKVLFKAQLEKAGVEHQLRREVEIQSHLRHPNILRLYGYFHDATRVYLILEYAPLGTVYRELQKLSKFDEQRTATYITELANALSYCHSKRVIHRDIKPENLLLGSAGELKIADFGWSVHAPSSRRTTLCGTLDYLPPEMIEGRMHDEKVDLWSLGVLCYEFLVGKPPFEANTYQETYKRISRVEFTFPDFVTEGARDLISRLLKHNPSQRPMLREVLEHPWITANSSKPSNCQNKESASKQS
The settings on record: at 0.1 µM.

For test [11], the target named is T3, Aurora kinase A (Homo sapiens). The settings on record: at 1 µM.
Test [12] addresses Aurora kinase B (Homo sapiens) (UniProt Q96GD4). The settings on record: at 0.1 µM.
Test [13] has the same target. The settings on record: at 1 µM.
In test [14] the target is T4, Aurora kinase C (Homo sapiens) (UniProt Q9UQB9).
T4 sequence (whole entry): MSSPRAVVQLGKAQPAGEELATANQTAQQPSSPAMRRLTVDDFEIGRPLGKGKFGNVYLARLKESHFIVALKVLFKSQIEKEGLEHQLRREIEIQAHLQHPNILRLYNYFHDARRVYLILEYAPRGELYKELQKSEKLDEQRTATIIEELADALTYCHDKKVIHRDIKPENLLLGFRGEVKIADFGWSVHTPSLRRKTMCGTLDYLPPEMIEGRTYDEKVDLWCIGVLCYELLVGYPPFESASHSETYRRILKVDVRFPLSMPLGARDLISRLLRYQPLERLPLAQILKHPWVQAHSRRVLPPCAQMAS
The settings on record: at 0.1 µM.

Test [15] addresses T4, Aurora kinase C (Homo sapiens). The settings on record: at 1 µM.
In test [16] the target is Serine/threonine-protein kinase 10 (Homo sapiens) (UniProt O94804). The settings on record: at 0.1 µM.
The target is the same in test [17]. The settings on record: at 1 µM.
Test [18] deals with T5, Mitogen-activated protein kinase kinase kinase kinase 2 (Homo sapiens) (UniProt Q12851).
T5 sequence (whole entry): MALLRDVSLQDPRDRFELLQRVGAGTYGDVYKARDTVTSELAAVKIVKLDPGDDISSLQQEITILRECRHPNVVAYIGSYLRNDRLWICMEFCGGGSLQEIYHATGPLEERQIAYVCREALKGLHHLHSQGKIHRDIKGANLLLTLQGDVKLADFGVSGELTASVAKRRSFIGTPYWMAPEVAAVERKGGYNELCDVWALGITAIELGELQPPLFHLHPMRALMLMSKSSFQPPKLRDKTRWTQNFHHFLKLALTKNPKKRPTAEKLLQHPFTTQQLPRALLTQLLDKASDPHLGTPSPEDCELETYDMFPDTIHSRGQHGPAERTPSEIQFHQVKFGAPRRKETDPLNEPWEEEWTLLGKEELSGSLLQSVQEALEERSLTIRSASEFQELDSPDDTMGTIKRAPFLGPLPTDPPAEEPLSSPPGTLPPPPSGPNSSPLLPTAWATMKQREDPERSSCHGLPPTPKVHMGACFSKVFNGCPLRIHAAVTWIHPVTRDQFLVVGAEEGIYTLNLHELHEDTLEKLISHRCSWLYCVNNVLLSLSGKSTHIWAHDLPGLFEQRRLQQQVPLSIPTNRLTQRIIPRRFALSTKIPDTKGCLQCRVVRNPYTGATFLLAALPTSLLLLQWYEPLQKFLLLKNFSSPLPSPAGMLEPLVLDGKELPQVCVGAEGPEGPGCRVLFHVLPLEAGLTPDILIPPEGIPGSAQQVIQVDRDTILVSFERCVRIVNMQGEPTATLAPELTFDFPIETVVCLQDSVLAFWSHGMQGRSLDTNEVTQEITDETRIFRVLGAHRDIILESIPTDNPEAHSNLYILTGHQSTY
The settings on record: at 0.1 µM.

Test [19] concerns the target T5, Mitogen-activated protein kinase kinase kinase kinase 2 (Homo sapiens). The settings on record: at 1 µM.
Test [20] addresses Mitogen-activated protein kinase kinase kinase kinase 4 (Homo sapiens) (UniProt O95819). The settings on record: at 0.1 µM.

Non-receptor tyrosine-protein kinase TYK2 (Homo sapiens), sequence (P29597 whole entry): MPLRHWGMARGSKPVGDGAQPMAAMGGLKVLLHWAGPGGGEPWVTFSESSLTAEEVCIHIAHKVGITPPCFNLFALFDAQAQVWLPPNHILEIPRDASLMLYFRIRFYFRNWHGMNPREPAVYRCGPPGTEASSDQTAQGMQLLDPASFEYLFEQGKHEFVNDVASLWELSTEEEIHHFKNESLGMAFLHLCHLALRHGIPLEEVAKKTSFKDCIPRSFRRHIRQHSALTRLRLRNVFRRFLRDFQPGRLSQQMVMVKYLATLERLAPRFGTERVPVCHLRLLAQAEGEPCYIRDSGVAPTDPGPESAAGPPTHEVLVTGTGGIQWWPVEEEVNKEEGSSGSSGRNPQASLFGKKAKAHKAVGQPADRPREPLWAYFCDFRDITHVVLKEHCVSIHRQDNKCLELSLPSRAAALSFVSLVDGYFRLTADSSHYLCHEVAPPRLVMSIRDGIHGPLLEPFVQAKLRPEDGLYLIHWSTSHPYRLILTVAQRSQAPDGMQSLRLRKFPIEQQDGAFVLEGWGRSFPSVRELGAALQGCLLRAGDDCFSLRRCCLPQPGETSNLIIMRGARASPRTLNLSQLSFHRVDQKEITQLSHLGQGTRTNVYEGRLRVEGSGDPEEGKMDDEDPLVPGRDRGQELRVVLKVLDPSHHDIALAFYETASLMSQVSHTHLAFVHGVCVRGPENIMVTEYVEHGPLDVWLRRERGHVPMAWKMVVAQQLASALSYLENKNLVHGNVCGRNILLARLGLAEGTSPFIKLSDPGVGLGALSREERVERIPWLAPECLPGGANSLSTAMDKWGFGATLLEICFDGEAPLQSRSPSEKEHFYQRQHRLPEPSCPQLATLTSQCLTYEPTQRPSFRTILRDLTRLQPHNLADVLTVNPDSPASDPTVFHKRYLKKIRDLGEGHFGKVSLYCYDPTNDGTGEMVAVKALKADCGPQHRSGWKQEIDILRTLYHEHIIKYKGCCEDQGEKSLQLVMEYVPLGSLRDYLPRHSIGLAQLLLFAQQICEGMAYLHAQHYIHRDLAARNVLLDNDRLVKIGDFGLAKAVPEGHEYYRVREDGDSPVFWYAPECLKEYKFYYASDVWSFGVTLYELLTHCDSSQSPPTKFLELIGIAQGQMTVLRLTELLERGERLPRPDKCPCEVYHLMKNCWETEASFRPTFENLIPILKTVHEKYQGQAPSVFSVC
BDNF/NT-3 growth factors receptor (Homo sapiens), sequence (Q16620 32-822 limits assumed): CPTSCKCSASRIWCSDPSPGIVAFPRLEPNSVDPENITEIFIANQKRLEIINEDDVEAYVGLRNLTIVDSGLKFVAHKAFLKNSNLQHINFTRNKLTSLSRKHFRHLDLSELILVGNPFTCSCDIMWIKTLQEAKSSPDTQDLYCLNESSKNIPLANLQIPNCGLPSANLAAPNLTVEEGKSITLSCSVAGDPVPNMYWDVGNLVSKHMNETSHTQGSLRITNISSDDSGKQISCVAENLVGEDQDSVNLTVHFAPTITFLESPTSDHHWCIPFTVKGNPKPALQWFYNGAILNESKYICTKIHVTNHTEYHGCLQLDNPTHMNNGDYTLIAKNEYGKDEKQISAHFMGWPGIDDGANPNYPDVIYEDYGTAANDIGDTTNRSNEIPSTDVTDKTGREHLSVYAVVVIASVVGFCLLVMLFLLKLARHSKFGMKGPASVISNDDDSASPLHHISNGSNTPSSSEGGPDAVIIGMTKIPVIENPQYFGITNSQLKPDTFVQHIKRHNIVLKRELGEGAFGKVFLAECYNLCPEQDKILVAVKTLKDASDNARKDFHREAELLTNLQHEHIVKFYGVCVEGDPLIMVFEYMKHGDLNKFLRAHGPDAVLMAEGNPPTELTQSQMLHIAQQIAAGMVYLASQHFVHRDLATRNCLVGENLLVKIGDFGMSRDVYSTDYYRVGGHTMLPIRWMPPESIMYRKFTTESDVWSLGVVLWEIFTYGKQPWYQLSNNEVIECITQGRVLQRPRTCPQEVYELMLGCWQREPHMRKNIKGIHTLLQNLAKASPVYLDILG
Mitogen-activated protein kinase kinase kinase kinase 4 (Homo sapiens), sequence (O95819 2-1239 limits assumed): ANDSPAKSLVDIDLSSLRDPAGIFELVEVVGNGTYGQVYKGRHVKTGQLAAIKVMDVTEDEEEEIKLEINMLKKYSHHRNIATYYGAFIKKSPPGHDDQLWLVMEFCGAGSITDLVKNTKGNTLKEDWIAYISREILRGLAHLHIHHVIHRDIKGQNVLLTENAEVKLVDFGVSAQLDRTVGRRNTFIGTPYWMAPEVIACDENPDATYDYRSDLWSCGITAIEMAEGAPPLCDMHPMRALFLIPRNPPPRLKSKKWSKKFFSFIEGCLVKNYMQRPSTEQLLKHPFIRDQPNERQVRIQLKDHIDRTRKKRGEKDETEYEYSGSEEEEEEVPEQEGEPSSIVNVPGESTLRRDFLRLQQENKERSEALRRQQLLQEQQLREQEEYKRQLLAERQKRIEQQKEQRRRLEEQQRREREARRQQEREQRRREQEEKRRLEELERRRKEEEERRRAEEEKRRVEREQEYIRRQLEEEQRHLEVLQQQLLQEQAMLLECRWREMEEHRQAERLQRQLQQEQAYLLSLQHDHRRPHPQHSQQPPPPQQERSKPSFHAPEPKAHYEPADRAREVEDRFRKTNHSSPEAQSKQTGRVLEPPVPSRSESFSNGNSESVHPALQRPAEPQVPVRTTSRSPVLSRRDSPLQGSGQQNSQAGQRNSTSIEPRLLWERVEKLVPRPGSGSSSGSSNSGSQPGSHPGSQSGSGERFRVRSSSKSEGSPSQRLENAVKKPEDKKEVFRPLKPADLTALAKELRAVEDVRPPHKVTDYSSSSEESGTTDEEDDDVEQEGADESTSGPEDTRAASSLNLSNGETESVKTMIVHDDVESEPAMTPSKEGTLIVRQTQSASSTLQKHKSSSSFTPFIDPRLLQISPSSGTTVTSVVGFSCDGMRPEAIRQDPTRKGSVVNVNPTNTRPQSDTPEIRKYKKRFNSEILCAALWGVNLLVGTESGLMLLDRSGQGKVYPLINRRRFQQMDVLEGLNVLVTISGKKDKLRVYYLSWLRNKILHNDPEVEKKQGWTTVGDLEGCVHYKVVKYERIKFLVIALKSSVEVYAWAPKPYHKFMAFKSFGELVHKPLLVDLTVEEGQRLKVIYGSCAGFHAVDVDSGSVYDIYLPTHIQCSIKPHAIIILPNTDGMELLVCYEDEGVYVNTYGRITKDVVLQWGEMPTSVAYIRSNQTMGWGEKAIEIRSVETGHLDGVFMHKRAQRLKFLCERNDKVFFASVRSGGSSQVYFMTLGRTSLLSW
Aurora kinase B (Homo sapiens), sequence (Q96GD4 whole entry): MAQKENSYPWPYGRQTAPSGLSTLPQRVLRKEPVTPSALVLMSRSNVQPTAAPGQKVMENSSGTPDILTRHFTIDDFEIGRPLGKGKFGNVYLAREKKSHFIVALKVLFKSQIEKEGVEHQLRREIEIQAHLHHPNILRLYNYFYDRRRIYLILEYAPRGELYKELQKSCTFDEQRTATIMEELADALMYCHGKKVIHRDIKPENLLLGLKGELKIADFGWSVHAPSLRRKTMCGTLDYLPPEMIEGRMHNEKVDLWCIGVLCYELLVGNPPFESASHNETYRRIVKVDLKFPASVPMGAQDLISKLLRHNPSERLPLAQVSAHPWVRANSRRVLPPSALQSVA
High affinity nerve growth factor receptor (Homo sapiens), sequence (P04629 33-796 limits assumed): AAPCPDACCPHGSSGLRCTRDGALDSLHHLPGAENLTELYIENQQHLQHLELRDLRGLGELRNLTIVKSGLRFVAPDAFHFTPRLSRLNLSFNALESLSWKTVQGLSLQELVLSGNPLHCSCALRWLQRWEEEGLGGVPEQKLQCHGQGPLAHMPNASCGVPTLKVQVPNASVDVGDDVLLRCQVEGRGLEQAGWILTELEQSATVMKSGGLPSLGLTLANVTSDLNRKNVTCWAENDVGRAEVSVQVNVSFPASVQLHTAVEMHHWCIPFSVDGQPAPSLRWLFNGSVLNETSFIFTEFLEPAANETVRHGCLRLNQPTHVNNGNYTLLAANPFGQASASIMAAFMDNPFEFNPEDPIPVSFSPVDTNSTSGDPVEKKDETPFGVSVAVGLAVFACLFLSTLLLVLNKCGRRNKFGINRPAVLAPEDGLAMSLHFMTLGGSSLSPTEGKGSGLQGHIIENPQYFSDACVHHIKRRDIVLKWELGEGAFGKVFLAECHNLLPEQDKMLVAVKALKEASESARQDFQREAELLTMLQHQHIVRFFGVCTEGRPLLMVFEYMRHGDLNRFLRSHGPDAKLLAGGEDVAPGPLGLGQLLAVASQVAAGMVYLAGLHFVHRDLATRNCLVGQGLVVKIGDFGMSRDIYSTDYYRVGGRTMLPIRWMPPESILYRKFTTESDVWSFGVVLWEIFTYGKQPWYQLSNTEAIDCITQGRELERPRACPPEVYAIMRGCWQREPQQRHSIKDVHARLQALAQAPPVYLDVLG

Consider `COc1cc(Nc2ncc3c(C)nc(-c4cccc(Oc5ccccc5)c4)n3n2)cc(OC)c1OC`, for which the inhibition (commonly the relative decrease from the control value, in per cent) in [1] was 1.05%; in [2], 0.27%; in test [3] it was 1.55%; in test [4], 1.86%; in test [5], 2.38%; in [6], 2.38%. Also, the inhibition is 4.09% in test [7]; -0.63% in test [8]; 14.8% in test [9]; 2.19% in [10]; 44.4% in [11]; 2% in test [12]. The inhibition in test [13] stood at 15.8%; in test [14], 1.04%; in test [15] it was 30.1%; in [16], 1.18%; in [17] it was 1.99%; in test [18] it was 1.28%. Further, the results for the inhibition in test [19] and in [20] were 4.18% and 1.36%, respectively.

For the compound `C[C@@H](Oc1cc(-n2cnc3ccc(OCC4CCN(C)CC4)cc32)sc1C(N)=O)c1ccccc1Cl`, the inhibition was determined as 5.94% in test [1]; 3.02% in test [2]; 10.1% in test [3]; 4.35% in [4]; 10.4% in test [5]; 5.54% in [6]. Further, the inhibition in test [7] was 8.91%; in test [8], -2.69%; in [9] it was 43.2%; in test [10], 3.84%; in test [11] it was 6.43%; in test [12], 4.49%. Moreover, the inhibition in test [13] is 5.33%; in test [14] it was -0.3%; in test [15], 3%; in test [16] it was 63.3%; in test [17], 86.9%; in test [18], 2.59%. Further, the inhibition in [19] is 13.9%; in test [20], 4.27%.

Turning to `CS(=O)(=O)CCNCc1cc(-c2cc3c(Nc4ccc(OCc5cccc(F)c5)c(Cl)c4)ncnc3s2)cs1`, the inhibition in test [1] was 7.01%; in test [2], 3.47%; in [3], 5.03%; in test [4] it was 5.13%; in test [5], 3.52%; in test [6] it was 7.43%. Also, the inhibition is 6.57% in [7]; -4.26% in test [8]; 9.22% in [9]; 4.18% in test [10]; 4.87% in test [11]; 5.13% in [12]. Besides, the inhibition in [13] is 9.34%; in test [14], 3.65%; in [15], 8.71%; in test [16] it was 9.33%; in test [17], 12.9%; in test [18] it was 0.39%. Also, the inhibition in [19] came out at 3.81%; in test [20], 4.31%.
